sEH inhibitor – soluble epoxide hydrolase inhibitors, primary screen, biochemical, human sEH; Bifunctional epoxide hydrolase 2 (Homo sapiens), P34913; recombinant human sEH enzymatic activity assay; inhibition, % at 2 µM; actives 0.34% (n = 91,000); AID 707, 2007; in the data active = inhibition above about 80%
CYP2C9 inh – blockers of cytochrome P450 2C9 activity – biochemical, luminescence, ADME assay, primary screen; P11712; CYP2C9 Supersomes, luciferin-H conversion; inhibition, % at 5 µM; actives 20% (n = 96,000);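 active = blocking of liver enzyme CYP2C9 beyond about 50% at 5 µM, limit read from the data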
sEH activator – soluble epoxide hydrolase activators, primary screen, biochemical, human sEH. Bifunctional epoxide hydrolase 2 (Homo sapiens), P34913. actives 0.04% (n = 91,000). AID 717, 2007. purified human sEH enzymatic activity, activator screen. activation, % at 2 µM; in the data active = activation above about 37%
CYP2C9 act – human CYP2C9 activators, primary screen, biochemical, luminescence. Cytochrome P450 2C9 (Homo sapiens), P11712. recombinant CYP2C9, luciferin-H conversion; hits give high values; factor 1 = untreated enzyme, 0 = blocked. activation factor at 5 µM. actives 1.4% (n = 96,000). AID 1024, 2008;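 active = activation factor of 2 or more for CYP2C9 at a 5 µM dose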;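 also: 0 = sulfaphenazole-blocked wells and 1 = vehicle-only wells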
CYP2C19 inh – blockers of cytochrome P450 2C19 activity – biochemical, luminescence, ADME assay, primary screen. CYP2C19 Supersomes, luciferin-H EGE luminescence, 30 min. inhibition, % at 5 µM. actives 21% (n = 96,000). AID 778, 2007;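 active = CYP2C19 inhibition above a set limit at 5 µM in the primary screen, cut at about 50% in these data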;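 also: plate controls were negative control wells for no effect and 2.5 mM tranylcypromine positive control for full effect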
Target sequence (P33261 whole entry, looked up): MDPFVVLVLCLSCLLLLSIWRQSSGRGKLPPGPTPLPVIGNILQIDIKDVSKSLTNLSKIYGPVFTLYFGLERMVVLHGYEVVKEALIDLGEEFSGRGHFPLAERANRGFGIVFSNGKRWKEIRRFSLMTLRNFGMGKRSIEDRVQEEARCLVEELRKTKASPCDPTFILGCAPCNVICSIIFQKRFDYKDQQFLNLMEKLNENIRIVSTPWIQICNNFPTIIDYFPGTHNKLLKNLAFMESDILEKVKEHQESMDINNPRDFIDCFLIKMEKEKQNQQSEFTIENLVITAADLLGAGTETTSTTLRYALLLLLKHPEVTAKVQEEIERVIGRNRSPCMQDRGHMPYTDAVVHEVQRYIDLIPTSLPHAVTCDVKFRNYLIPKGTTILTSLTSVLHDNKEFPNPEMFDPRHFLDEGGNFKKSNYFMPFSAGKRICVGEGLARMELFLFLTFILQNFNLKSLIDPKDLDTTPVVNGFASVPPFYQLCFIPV
CYP2C19 act – human CYP2C19 activators, primary screen, biochemical, luminescence | Cytochrome P450 2C19 (Homo sapiens), P33261 | 96,000 tested, under 10 active | activation factor at 5 µM | AID 1025, 2008 | recombinant CYP2C19, luciferin-H EGE luminescence; hits give high values; 0 = fully inhibited enzyme, 1 = untreated enzyme;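 active = activation factor of at least 2 at 5 µM in the primary screen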;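 also: 0 = wells with 2.5 mM tranylcypromine and 1 = vehicle-only wells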
Starred values were filed as active, the others as inactive; · = no result shown. Only some compounds are listed: those with a hit (about 27% of all), similar ones and a draw of the others.

SMILES	sEH inhibitor	CYP2C9 inh	sEH activator	CYP2C9 act	CYP2C19 inh	CYP2C19 act
Cc1onc(-c2c(Cl)cccc2Cl)c1C(=O)NCCN1CCOCC1	19.8	-10.2	-17.9	1.1	-7.0	1.1
O=C(Cc1cccs1)NCc1ccc2c(c1)OCO2	8.7	37.7	-5.9	0.6	91.7*	0.1
CCn1nc(C)c(C(=O)Nc2cc(Oc3ccc(Cl)cc3)cc([N+](=O)[O-])c2)c1C	4.8	48.3	-3.7	0.5	24.7	0.8
CCOc1ccccc1Oc1coc2cc(O)ccc2c1=O	2.9	-211.0	-2.6	3.1*	29.7	0.7
O=C(NCC1CCN(c2ccc(S(=O)(=O)N3CCOCC3)cc2)CC1)c1cccc(Cl)c1	38.5	23.2	-41.9	0.8	22.8	0.8
Cc1ccc(-c2nn3c(C)nnc3c3ccccc23)cc1S(=O)(=O)N(C)CCO	-14.5	85.5*	11.5	0.1	3.2	1
CCOC(=O)c1ccccc1NC(=O)CN(c1ccccc1OCC)S(C)(=O)=O	·	13.3	·	0.9	8.6	0.9
CCn1c(SCC(=O)Nc2sc3c(c2C#N)CCC(C(C)(C)C)C3)nnc1-c1ccco1 (stereo not given)	6.6	33.4	-4.0	0.7	18.3	0.8
CCc1ccc(NC(=O)CCS(=O)(=O)c2cccc3nsnc23)cc1	14.1	84.7*	-17.7	0.2	87.3*	0.1
CCOc1ccccc1N(C)C(=O)C1CCN(S(=O)(=O)c2cccc3nonc23)CC1	-0.1	94.1*	2.9	0.1	84.9*	0.2
Cc1ccc(NC(=O)c2ccc(-n3cccn3)c([N+](=O)[O-])c2)cc1C	-6.6	43.1	5.2	0.6	16.9	0.8
Cc1cc(NC(=O)C2CC(c3ccc(Cl)cc3)=NO2)no1 (stereo not given)	4.6	20.6	-5.6	0.8	16.1	0.8
COC(=O)COn1c(-n2nc(C)cc2C)nc2ccccc2c1=O	2.7	22.2	-2.9	0.8	-2.0	1
COc1ccc(/C=N/NC(=O)c2nc(-c3ccccc3)cc(-c3ccccc3)n2)cc1OC	4.0	-5.5	-3.2	1.1	0.7	1
CC(C)(C)c1nn(-c2ccccc2)c2[nH]c(=O)c(CNCc3ccco3)cc12	5.4	62.1*	-3.8	0.4	28.3	0.7
CN(Cc1ccccc1)S(=O)(=O)c1cccc2cccnc12	-10.9	-203.3	13.1	3*	79.7*	0.2
Nc1cc(=O)[nH]n1C1CCN(c2ccccc2)CC1	-11.9	-36.6	12.1	1.4	12.2	0.9
COCc1c(C(=O)N2CCN(c3ccc(C(F)(F)F)cn3)CC2)oc2ccccc12	-9.2	7.2	9.0	0.9	79.8*	0.2
O=C1NC(c2cccs2)Nc2sc3c(c21)CCCC3 (stereo not given)	11.1	60.2*	-9.8	0.4	-13.9	1.1
Cn1c(CSc2nc3ccccc3s2)n[nH]c1=S	7.2	12.7	-9.0	0.9	53.6*	0.5
COC(=O)CSc1nnc2n1C(C)(C)Cc1ccccc1-2	-2.4	3.4	2.8	1	26.8	0.7
CCCCc1nc(NCCN2CCOCC2)c(C#N)c2c1COC(C)(C)C2	0.7	69.4*	1.7	0.3	28.3	0.7
Cc1ccc(OC(C)C)c(CN(CCO)CCO)c1	-4.8	-4.5	5.6	1	-0.1	1
Cc1cccc(CC2CC(=O)N(c3ccccc3)C2=O)c1 (stereo not given)	22.0	23.4	-17.8	0.8	88.4*	0.1
CCOC(=O)c1nnn(-c2nonc2N)c1COc1c(C=O)cccc1OC	-6.2	71.3*	5.8	0.3	14.4	0.9
SMILES	sEH inhibitor	CYP2C9 inh	sEH activator	CYP2C9 act	CYP2C19 inh	CYP2C19 act
Cc1cccc(NC(=S)NC(=O)CCc2ccccc2)c1	4.5	5.6	-0.5	0.9	33.8	0.7
CC(C)c1nnc(SCC(=O)NCCC2=CCCCC2)n1N	3.2	60.5*	-1.3	0.4	17.1	0.8
N#Cc1nc(-c2ccccc2F)oc1N1CCCC1	-9.9	-127.3	9.8	2.3*	50.0*	0.5
COc1ccc(OC)c(C(=O)CSc2nc3ncccc3[nH]2)c1	·	89.6*	·	0.1	79.0*	0.2
CCc1nnc(SCC(=O)Nc2ccc3c(c2)OCO3)o1	-0.4	44.6	2.3	0.6	71.7*	0.3
CCOC(=O)c1ccccc1OCc1cc(/C=N/n2cncn2)ccc1OC	17.0	·	-16.0	·	·	·
CCN1CCN(C(=O)CCc2ccc(S(=O)(=O)NCCc3ccccc3)cc2)CC1	-15.1	·	15.1	·	·	·
COc1cccc(C(=O)NCc2nnc(SCC(=O)Nc3nccs3)n2-c2cccc(C)c2)c1	-10.0	·	10.6	·	·	·
O=C(NOC(=O)c1ccccc1Cl)c1cccs1	-8.6	50.8*	8.7	0.5	-9.6	1.1
COc1ccc(CN2CCN(c3ncccn3)CC2)c(OC)c1	·	7.3	·	0.9	45.2	0.5
CCOCCCNC(=O)C1CCCN1S(=O)(=O)c1ccc(Cl)cc1 (stereo not given)	-7.4	-32.1	6.0	1.3	-2.9	1
COCCCn1c(SCC(=O)N2CCc3ccccc32)nnc1-c1ccco1	0.9	·	-0.4	·	·	·
Clc1ccccc1-c1nn2c(-c3ccccn3)nnc2s1	·	13.6	·	0.9	59.6*	0.4
O=C(NCC1CCCO1)c1onc(CSc2ccccc2)c1C(=O)O (stereo not given)	-0.1	0.8	6.0	1	13.7	0.9
CCN(CC)C(=O)c1sc2nc(N3CCOCC3)c3c(c2c1N)CCCC3	-9.8	51.9*	9.2	0.5	-2.1	1
O=C(CN1CCC(n2nnc3cc(C(F)(F)F)ccc32)CC1)Nc1ccc2c(c1)OCCO2	3.1	87.3*	-2.6	0.1	82.1*	0.2
Cc1onc(-c2ccccc2)c1C(=O)Nc1ccc2c(C)cc(=O)oc2c1	·	40.5	·	0.6	15.1	0.8
COc1ccc(CN2C(=O)CCC2(C)C(=O)NCc2cccnc2)c(OC)c1 (stereo not given)	27.1	2.8	-27.1	1	-6.5	1.1
N#Cc1c(NC(=O)CSc2nnnn2C2CCCCC2)sc2c1CCCC2	12.2	66.6*	-13.7	0.3	43.1	0.6
C=CCNC(=O)c1onc(CSc2ccc(F)c(F)c2)c1C(=O)O	2.4	77.0*	3.4	0.2	43.9	0.6
Cc1c(F)cccc1NS(=O)(=O)c1ccccc1C#N	5.5	29.4	-2.0	0.7	58.9*	0.4
